Values joined by “and” are separate entries in the source; they are usually repeats but may differ in a detail not shown here. Identical values can stand only once. Where a structure was tested more than once in an assay, its records may differ in their call. Active and inactive are the calls of the source. How the source made its calls: active means hit-call score of the fitted dose curve at least 0.9, where 1 is the maximum; inactive means score below 0.9.
Experiments:
[1] = BSK_CASM3C_SRB: Viability Assessment in the BioMAP Diversity Plus: CASM3C Assay (AID 2283050); details: primary human coronary artery smooth muscle cells;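 further: total protein by SRB staining as cytotoxicity measure in parallel cultures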
[2] = read-out: Thrombomodulin, THBD (gene 7056); test: BSK_CASM3C_Thrombomodulin: BioMAP Diversity Plus: CASM3C Assay for Thrombomodulin Biomarker Activity (AID 2283051); details: primary human coronary artery smooth muscle cells; actives raise or lower the signal;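 further: thrombomodulin protein level measured by ELISA 24 h after dosing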
[3] = read-out: Tissue Factor, F3 (gene 2152); test: BSK_CASM3C_TissueFactor: BioMAP Diversity Plus: CASM3C Assay for Tissue Factor Biomarker Activity (AID 2283052); details: primary human coronary artery smooth muscle cells; actives raise or lower the signal;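 further: cell surface tissue factor protein level read by ELISA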
[4] = read-out: Interferon-gamma inducible Protein 10 (IP10), CXCL10 (gene 3627); test: BSK_hDFCGF_IP10: BioMAP Diversity Plus: hDFCGF Assay for Interferon-gamma inducible Protein 10 (IP10) Biomarker Activity (AID 2283053); details: primary human foreskin fibroblasts; actives raise or lower the signal
In short: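 Primary foreskin fibroblasts, human; 24 h compound exposure; IP-10 by ELISA; bidirectional fit vs DMSO.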

[5] = read-out: Urokinase-type plasminogen activator receptor (uPAR), PLAUR (gene 5329); test: BSK_CASM3C_uPAR: BioMAP Diversity Plus: CASM3C Assay for Urokinase-type plasminogen activator receptor (uPAR) Biomarker Activity (AID 2283054); details: primary human coronary artery smooth muscle cells; actives raise or lower the signal;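 further: cell-surface uPAR protein level quantified by ELISA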
[6] = read-out: Vascular cell adhesion molecule 1 (VCAM1), VCAM1 (gene 7412); test: BSK_CASM3C_VCAM1: BioMAP Diversity Plus: CASM3C Assay for Vascular cell adhesion molecule 1 (VCAM1) Biomarker Activity (AID 2283055); details: primary human coronary artery smooth muscle cells; actives raise or lower the signal;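 further: VCAM-1 protein level quantified by ELISA on the cells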
[7] = read-out: Collagen III, COL3A1 (gene 1281); test: BSK_hDFCGF_CollagenIII: BioMAP Diversity Plus: hDFCGF Assay for Collagen III Biomarker Activity (AID 2283056); details: primary human foreskin fibroblasts; actives raise or lower the signal
In short: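 Response relative to DMSO, fitted in both directions, reflects ELISA-measured collagen III in human primary skin fibroblasts 24 h after compound addition.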

[8] = read-out: Epidermal growth factor receptor (EGFR), EGFR (gene 1956); test: BSK_hDFCGF_EGFR: BioMAP Diversity Plus: hDFCGF Assay for Epidermal growth factor receptor (EGFR) Biomarker Activity (AID 2283057); details: primary human foreskin fibroblasts; actives raise or lower the signal
In short: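 hDFCGF system, primary human foreskin fibroblasts; compound 24 h; EGFR measured by ELISA; DMSO = negative control/baseline; bidirectional fitting.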

[9] = read-out: Interleukin-8 (IL8), CXCL8 (gene 3576); test: BSK_hDFCGF_IL8: BioMAP Diversity Plus: hDFCGF Assay for Interleukin-8 (IL8) Biomarker Activity (AID 2283058); details: primary human foreskin fibroblasts; actives raise or lower the signal
In short: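 Fibroblast monolayers (human foreskin, hDFCGF) received test chemical for 24 h before ELISA detection of IL-8; either increases or decreases relative to DMSO count as activity.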

[10] = BSK_hDFCGF_Proliferation: Cell Proliferation Assessment in the BioMAP Diversity Plus: hDFCGF Assay (AID 2283059); details: primary human foreskin fibroblasts;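 further: curves fitted for both rise and fall of signal versus DMSO baseline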
In short: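 Total protein read at 560 nm after 0.1% SRB staining of TCA-fixed human skin fibroblasts, […]. Activity is fitted in both directions relative to DMSO as baseline.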

[11] = read-out: Macrophage colony-stimulating factor (MCSF), CSF1 (gene 1435); test: BSK_hDFCGF_MCSF: BioMAP Diversity Plus: hDFCGF Assay for Macrophage colony-stimulating factor (MCSF) Biomarker Activity (AID 2283060); details: primary human foreskin fibroblasts; actives raise or lower the signal
In short: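 fibroblasts (human foreskin, primary), 24 h post-dose; M-CSF by ELISA; bidirectional fit, DMSO = baseline.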

[12] = BSK_hDFCGF_SRB: Viability Assessment in the BioMAP Diversity Plus: hDFCGF Assay (AID 2283061); details: primary human foreskin fibroblasts;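 further: cells exposed to compound for 24 h before the read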
In short: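 SRB-based viability read on primary human skin fibroblasts at 24 h: TCA fixation, 0.1% dye, 560 nm. Gain or loss of signal is fitted against the DMSO negative control.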

[13] = read-out: TIMP metallopeptidase inhibitor 1 (TIMP1), TIMP1 (gene 7076); test: BSK_hDFCGF_TIMP1: BioMAP Diversity Plus: hDFCGF Assay for TIMP metallopeptidase inhibitor 1 (TIMP1) Biomarker Activity (AID 2283062); details: primary human foreskin fibroblasts; actives raise or lower the signal
In short: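 Bidirectional curve fitting against DMSO baseline yielded this endpoint, based on ELISA detection of TIMP-1 in primary human foreskin fibroblasts exposed to compound for 24 h.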

[14] = read-out: Monokine induced gamma interferon (MIG), CXCL9 (gene 4283); test: BSK_hDFCGF_MIG: BioMAP Diversity Plus: hDFCGF Assay for Monokine induced gamma interferon (MIG) Biomarker Activity (AID 2283063); details: primary human foreskin fibroblasts; actives raise or lower the signal
In short: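 Endpoint derived by bidirectional fitting relative to DMSO; MIG quantified via ELISA in primary human foreskin fibroblasts harvested 24 h after dosing.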

[15] = read-out: Matrix Metallopeptidase 1 (MMP1), MMP1 (gene 4312); test: BSK_hDFCGF_MMP1: BioMAP Diversity Plus: hDFCGF Assay for Matrix Metallopeptidase 1 (MMP1) Biomarker Activity (AID 2283064); details: primary human foreskin fibroblasts; actives raise or lower the signal
In short: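 Primary human foreskin fibroblasts exposed to chemicals for 24 h; MMP1 measured by ELISA. Cytotoxicity tracked by SRB staining in parallel cultures; bidirectional fit relative to DMSO.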

[16] = read-out: Vascular cell adhesion molecule 1 (VCAM1), VCAM1 (gene 7412); test: BSK_hDFCGF_VCAM1: BioMAP Diversity Plus: hDFCGF Assay for Vascular cell adhesion molecule 1 (VCAM1) Biomarker Activity (AID 2283065); details: primary human foreskin fibroblasts; actives raise or lower the signal
In short: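 Measured after 24 h chemical treatment of primary human skin fibroblasts, VCAM-1 was detected by ELISA and concentration-response analysed in both directions versus DMSO vehicle.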

[17] = read-out: Plasminogen activator inhibitor-1 (PAI1), SERPINE1 (gene 5054); test: BSK_hDFCGF_PAI1: BioMAP Diversity Plus: hDFCGF Assay for Plasminogen activator inhibitor-1 (PAI1) Biomarker Activity (AID 2283066); details: primary human foreskin fibroblasts; actives raise or lower the signal
In short: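 Primary dermal fibroblasts (human foreskin), hDFCGF system; compound 24 h; PAI-1 by ELISA; bidirectional fit vs DMSO control.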

[18] = read-out: Intercellular Adhesion Molecule 1 (ICAM1), ICAM1 (gene 3383); test: BSK_KF3CT_ICAM1: BioMAP Diversity Plus: KF3CT Assay for Intercellular Adhesion Molecule 1 (ICAM1) Biomarker Activity (AID 2283067); details: primary human keratinocytes with fibroblasts; actives raise or lower the signal
In short: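 Bidirectional curve fitting against a DMSO baseline was applied to ICAM-1 ELISA signal from primary human skin co-cultures harvested 24 h after treatment, with SRB staining of parallel wells for overt cytotoxicity.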

[19] = read-out: Interferon-gamma inducible Protein 10 (IP10), CXCL10 (gene 3627); test: BSK_KF3CT_IP10: BioMAP Diversity Plus: KF3CT Assay for Interferon-gamma inducible Protein 10 (IP10) Biomarker Activity (AID 2283068); details: primary human keratinocytes with fibroblasts; actives raise or lower the signal
In short: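 Human keratinocyte plus foreskin fibroblast primary co-culture exposed to test chemical for 24 h; IP-10 measured by ELISA. Concentration-response fitted bidirectionally against DMSO control as baseline.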

[20] = BSK_KF3CT_SRB: Viability Assessment in the BioMAP Diversity Plus: KF3CT Assay (AID 2283069); details: primary human keratinocytes with fibroblasts;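 further: total protein by sulforhodamine B staining as a cytotoxicity measure; fitted for both signal gain and loss against DMSO baseline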
In short: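 Human keratinocyte and foreskin fibroblast co-culture exposed to chemical for 24 h. Total protein measured in parallel cultures by 0.1% sulforhodamine B staining after 10% TCA fixation, read at 560 nm; bidirectional fit relative to DMSO.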

Measured: AC50

CCCCOCCOCCO
inactive: [1] | [2] | [3] | [4] | [5] | [6] | [7] | [8] | [9] | [10] | [11] | [12] | [13] | [14] | [15] | [16] | [17] | [18] | [19] | [20]

C=C(C)C(N)=O
inactive: [1] | [2] | [3] | [4] | [5] | [6] | [7] | [8] | [9] | [10] | [11] | [12] | [13] | [14] | [15] | [17] | [18] | [19] | [20]

O=S(=O)(O)C(F)(F)C(F)(F)OC(F)(F)C(F)(F)F
inactive: [1] | [2] | [3] | [4] | [5] | [6] | [7] | [8] | [9] | [10] | [11] | [12] | [13] | [14] | [15] | [17] | [18] | [19] | [20]

CC/C(=C(\c1ccccc1)c1ccc(OCCN(C)C)cc1)c1ccccc1
active: [1] 27.2 µM and 16.9 µM | [2] 4.85 µM | [3] 13.7 µM | [4] 8.93 µM and 7.96 µM | [5] 25.9 µM and 14.2 µM | [6] 29 µM and 16.1 µM | [7] 9.76 µM and 7.96 µM | [9] 9.19 µM and 7.91 µM | [10] 5.05 µM and 314 nM | [11] 7.77 µM and 7.23 µM | [12] 6.75 µM and 6.55 µM | [13] 8.65 µM and 11.5 µM | [14] 9.37 µM and 11 µM | [15] 10.1 µM and 11.1 µM | [17] 7.69 µM and 7.18 µM | [18] 9.03 µM and 8.65 µM | [19] 10.1 µM and 7.37 µM | [20] 6.49 µM and 9.44 µM
inactive: [2] | [3] | [8]

CC(C)(CO)CO
inactive: [1] | [2] | [3] | [4] | [5] | [6] | [7] | [8] | [9] | [10] | [11] | [12] | [13] | [14] | [15] | [17] | [18] | [19] | [20]
active: [12] 4.62 µM

Reference: PubChem BioAssay (EPA / NIEHS)
